This passage reports growth results from PubChem BioAssay (NCI).

What all share (assay): NCI-60 one-dose screen, 48 h (100 = growth as untreated, 0 = no growth, -100 = all killed)
Common to all, as to conditions: 10 µM unless noted

The test system of experiment [1] is NCI-H23 lung.
The test system of experiment [2] is NCI-H226 lung.
Experiment [3] concerns NCI-H322M lung.
Experiment [4] has as its system HOP-62 NSCLC.
Experiment [5] deals with NCI-H460 lung.
The test system of experiment [6] is HOP-92 NSCLC.
For experiment [7], the system named is NCI-H522 lung.
The test system of experiment [8] is A549/ATCC NSCLC.
The subject of experiment [9] is 786-0 renal.
Experiment [10] concerns COLO 205 colon.
Experiment [11] has as its system DU-145 prostate.
Experiment [12] relates to K-562 leukemia.
In experiment [13] the test system is MALME-3M melanoma.
Experiment [14] deals with MDA-MB-231 breast.
For experiment [15], the system named is RXF 393 renal.
For experiment [16], the system named is SF-268 CNS.
The subject of experiment [17] is SF-295 CNS.
The subject of experiment [18] is SF-539 CNS.
Experiment [19] has as its system UACC-257 melanoma.
The subject of experiment [20] is M14 melanoma.

Compounds without any hit were thinned out: in the full panel of roughly 83,000, 20% have a hit.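 Growth was measured after 48 h exposure to one concentration of compound in 96-well plates. Values under 10 count as active.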 Values without a mark were called inactive. The source made the active and inactive calls.

Regarding `NC(N)=N/N=C/c1ccc(-c2ccc(-c3ccc(Cl)cn3)s2)cc1`, the growth in experiment [1] was 101%; in experiment [2], 88.6%; in experiment [3], 96.7%; in experiment [4] it was 93.8%; in [5], 88.1%; in experiment [6], 58.3%. The growth in experiment [7] is 97.6%; in experiment [8], 71.4%; in experiment [9] it was 63.8%; in [10], 28.7%; in [11], 94.4%; in [12], 1.08% (active). For the same molecule, the growth in [13] was 101%; in experiment [14], 76.8%; in experiment [15], 59.2%; in experiment [16], 88.2%; in [17], 102%; in experiment [18] it was 85.9%. In addition, the growth in experiment [19] is 109%; in [20], 94.7%.
Consider `C#CCn1c(C)cc(C)c(C#N)c1=O`, for which the growth in experiment [1] was 107%; in [2] it was 114%; in [3] it was 103%; in experiment [4] it was 109%; in experiment [5], 107%; in experiment [6], 98.3%. Further, the growth in experiment [7] is 103%; in experiment [8] it was 104%; in [9], 99.9%; in [10], 110%; in [11], 110%; in experiment [12] it was 103%. Besides, the growth in [13] is 96.9%; in experiment [14] it was 101%; in experiment [15] it was 124%; in experiment [16], 98.3%; in [17], 99.7%; in experiment [18], 97.7%. The figures for the growth in [19] and in experiment [20] were 103% and 106%, respectively.
Consider `CC(C)=CCC[C@](C)(O)[C@H]1CC[C@]2(C)[C@@H]1CC[C@@H]1[C@@]3(C)C/C(=C/c4cccc([N+](=O)[O-])c4)C(=O)C(C)(C)[C@@H]3CC[C@]12C`, for which the growth was 74.9% in experiment [1]; 84.5% in [2]; 103% in [3]; 97.4% in [4]; 87.2% in experiment [5]; 76.6% in [6]. In addition, the growth in [7] was 90.5%; in experiment [8], 71%; in experiment [9] it was 88%; in experiment [10] it was 94%; in experiment [11], 68.2%; in experiment [12], 74%. In addition, the growth in experiment [13] was 84.5%; in [14] it was 88.9%; in experiment [15], 90.1%; in experiment [16], 93.2%; in experiment [17], 103%; in experiment [18] it was 96%. The growth is 97.9% in experiment [19] and 83% in [20].
Consider `CCSc1sc(-c2ccc(C)cc2)nc1[P+](c1ccccc1)(c1ccccc1)c1ccccc1`, for which the growth in experiment [1] is -13.9% (active); in experiment [2] it was -4.39% (active); in experiment [3], -16.7% (active); in experiment [4] it was -10.3% (active); in [5], -40.5% (active); in experiment [6], -38.3% (active). The growth in [7] is -10.4% (active); in experiment [8], 3.64% (active); in experiment [9], 5.86% (active); in experiment [10], -26% (active); in experiment [11] it was 4.57% (active); in experiment [12], 0.0447% (active). Further, the growth is -28.4% (active) in [13]; -24.8% (active) in experiment [14]; -37% (active) in experiment [15]; 7.81% (active) in experiment [16]; -11.3% (active) in experiment [17]; 9.93% (active) in [18]. Moreover, the growth in experiment [19] is -3.94% (active); in experiment [20], -8.96% (active).
As for `CN(C)c1ccc(-c2ccc(-c3ccc(C(=N)N)c(F)c3)s2)cc1`, the growth was -67.1% (active) in [1]; -60.1% (active) in experiment [2]; 0.0772% (active) in experiment [3]; -75.2% (active) in experiment [4]; -77.5% (active) in experiment [5]; -79.4% (active) in experiment [6]. The growth in [7] was -61.4% (active); in [8], -83.2% (active); in experiment [9], -93.7% (active); in [10], -74.7% (active); in experiment [11] it was -93.7% (active); in experiment [12], -34.3% (active). Further, the growth in [13] is 71.3%; in [14], -78.4% (active); in experiment [15], -83.2% (active); in experiment [16], -56.9% (active); in experiment [17], -88.1% (active); in [18], -93% (active). For the same molecule, the results for the growth in experiment [19] and in experiment [20] were 111% and 97.5%, respectively.
In the case of `CCNCCCn1c2c(c3ccc([N+](=O)[O-])cc3c1=O)C(=O)c1cc(OC)cnc1-2`, the growth was -57.2% (active) in experiment [1]; -44% (active) in experiment [2]; 2.15% (active) in experiment [3]; -66.6% (active) in [4]; -63% (active) in experiment [5]; -11.5% (active) in experiment [6]. Also, the growth in experiment [7] is -16.1% (active); in [8], -81.8% (active); in experiment [9], -91.7% (active); in [10], -30.9% (active); in [11], 2.6% (active); in [12] it was -3.04% (active). Also, the growth is -61.8% (active) in [13]; -32.6% (active) in experiment [14]; -85.8% (active) in experiment [15]; 1.69% (active) in [16]; -1.1% (active) in experiment [17]; -48.2% (active) in experiment [18]. Moreover, the growth in [19] was -45.3% (active); in [20], -37.1% (active).
`COc1ccc(-c2cc(-c3cccs3)n(N=O)c(=O)c2C#N)cc1`: the growth is 89.1% in [1]; 99.8% in experiment [2]; 106% in experiment [3]; 93.8% in [4]; 102% in experiment [5]; 63.8% in [6]. Also, the growth was 93% in [7]; 100% in [8]; 93.5% in experiment [9]; 119% in [10]; 119% in [11]; 34.3% in experiment [12]. The growth in [13] is 127%; in experiment [14], 100%; in experiment [15], 96.3%; in experiment [16] it was 110%; in [17], 102%; in [18], 96.5%. Also, the growth was 101% in [19] and 116% in experiment [20].
